Where “and” joins values, the source holds several entries; their conditions need not be identical. Equal values may be shown once. Inconclusive results are not listed. The source holds several records for some structures; these can differ, active in one and inactive in another. Calls of active or inactive are those of the source. How the source made its calls: active means hit-call score of the fitted dose curve at least 0.9, where 1 is the maximum; inconclusive means response in the unintended direction; inactive means score below 0.9.
Target: Cellular tumor antigen p53 (Homo sapiens) (UniProt P04637)
Assay: TOX21_p53_BLA_p4_ratio: Tox21 HCT-116 p53 Agonism Beta-lactamase Assay, Ratio, Phase 4 (AID 2283601)
Description: TOX21_p53_BLA_p4 is a cell-based, single-readout assay that uses HCT116, a human intestinal cell line, […] in a 1536-well plate.TOX21_p53_BLA_p4_ratio is an assay readout measuring reporter gene via receptor activity and designed using inducible reporter (beta lactamase induction) detected with GAL4 b-lactamase reporter gene. The signal is derived from the ratio of cleaved (ch2) to uncleaved (ch1)reporter gene substrate used as the measure of target activity.Data from the assay component TOX21_p53_BLA_p4_ratio was analyzed into 1 assay endpoint. This assay endpoint, TOX21_p53_BLA_p4_ratio, was analyzed in the positive analysis fitting direction relative to DMSO as the negative control and baseline of activity. Using a type of inducible reporter, gain-of-signal activity can be used to understand changes in the reporter gene as they relate to the gene TP53. Furthermore, this assay endpoint can be referred to as a primary readout, because this assay has produced multiple assay endpoints where this ratio serves a reporter gene function to understand target activity. To generalize the intended target to other relatable targets, this assay endpoint is annotated to the DNA binding intended target family, where the subfamily is tumor suppressor.
Thawing Method: Place 14 mL of pre-warmed thaw medium into a 15 mL of conical tub. Remove the vial of cells to be thawed from liquid nitrogen and thaw rapidly by placing at 37C in a water bath with gentle agitation for 1-2 minutes. Decontaminate the vial by wiping with 70% ethanol before opening in a biological safety cabinet. Transfer the vial contents drop-wise into 14 mL of thaw medium in a sterile 15-mL conical tub. Centrifuge cells at 900 rpm for 4 minutes and resuspend in thaw medium. Transfer contents to the T75 tissue culture flask containing Thaw Medium and place flask in a humidified 37C/5% CO2 incubator. Switch to growth medium at first passage.Propagation Method: Aspirate medium, rinse once in DPBS, add 0.25% Trypsin/EDTA and swirl to coat the cell evenly. Add an equal volume of Growth Medium to inactivate Trypsin after 2-3 minutes incubation at 37C. Centrifuge cells at 900 rpm for 4 minutes and resuspend in growth medium. Cell should be passage or fed at least twice a week.Assay Protocol: Harvest cells from culture in growth medium and resuspend in assay medium. 2.2 Dispense 4000 cells/5 uL/well into 1536-well black/clear bottom plates using a Multidrop dispenser. After the cells were incubated at 37C for 5 hours, 23 nL of compounds dissolved in DMSO were transferred to the assay plate by a PinTool resulting in a 217-fold dilution. Incubate the plates for 16 hours at 37C, 5% CO2. Add 1 uL of 6X LiveBLAzer FRET B/G (CCF4-AM) Substrate Mixture to each well using a BioRAPTR dispenser and incubate the plates at room temperature for 2 hours. Measure fluorescence intensity at 460 and 530 nm emission and 405 nm excitation by an Envision detector. Data is expressed as the ratio of 460nm/530nm emissions. Add 4 uL of Cell-titer Glo to each well using BioRAPTR and incubate the plates at room temperature for 2 hours. Measure fluorescence intensity by a VewLux plate reader.

Cellular tumor antigen p53 (Homo sapiens), sequence (P04637 whole entry, looked up): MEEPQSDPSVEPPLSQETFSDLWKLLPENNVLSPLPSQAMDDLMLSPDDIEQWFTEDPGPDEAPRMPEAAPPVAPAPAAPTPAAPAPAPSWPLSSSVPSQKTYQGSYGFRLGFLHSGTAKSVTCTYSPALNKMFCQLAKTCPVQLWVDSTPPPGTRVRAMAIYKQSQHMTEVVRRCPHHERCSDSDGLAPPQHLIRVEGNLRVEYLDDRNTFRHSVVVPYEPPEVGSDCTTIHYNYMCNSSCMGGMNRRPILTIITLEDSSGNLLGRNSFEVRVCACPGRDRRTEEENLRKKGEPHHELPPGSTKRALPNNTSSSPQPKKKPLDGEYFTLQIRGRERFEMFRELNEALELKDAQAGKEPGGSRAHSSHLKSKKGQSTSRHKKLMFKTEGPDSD

SMILES	outcome	AC50
CC(c1ccc(O)cc1)c1ccc(O)cc1	inactive	–
CCN(CCO)CCO	inactive	–
O=[N+]([O-])c1ccccc1O	inactive	–
O=C(O)CC(O)(CC(=O)O)C(=O)O	inactive	–
O=[N+]([O-])c1ccc(Nc2ccccc2)cc1	inactive	43.1 µM (active)
O=c1[nH]c2ccccc2n1C1CCN(CCCC(c2ccc(F)cc2)c2ccc(F)cc2)CC1	inactive	19.8 µM (active)
CCC[CH2][Sn]([CH2]CCC)([CH2]CCC)[CH2]CCC	–	68.7 µM (active)
CCOC(=O)CC(=O)CCl	inactive	–
C=CCc1ccccc1O	inactive	–
N#CCC#N	inactive	–
CN(N=O)C(N)=O	inactive	–
COC(=O)c1cc(Oc2ccc(Cl)cc2Cl)ccc1[N+](=O)[O-]	inactive	–
C=CC(=O)[O][Sn]([CH2]CCC)([CH2]CCC)[CH2]CCC	–	13.4 µM (active)
O=[N+]([O-])c1c2ccccc2cc2ccccc12	inactive	–
CCC[CH2][Sn]([Cl])([Cl])[CH2]CCC	–	3.21 µM (active) and 13.9 µM (active)
CC(C)=CC1C(C(=O)OCc2cccc(Oc3ccccc3)c2)C1(C)C (stereo not given)	inactive	–
CCOP(=S)(OCC)O/N=C(\C#N)c1ccccc1	inactive	–
N#Cc1ccc(Cl)cc1	inactive	–

SMILES	outcome	AC50
C=C(C)[C@@H]1CC=C(C=O)CC1	inactive	–
OCCCCO	inactive	–
O=C(Nc1ccc(Br)cc1)c1cc(Br)cc(Br)c1O	inactive	1.11 µM (active) and 589 nM (active)
C=C(C)C(=O)OCC(CC)CCCC (stereo not given)	inactive	–
O=c1oc2ccccc2c(O)c1C(CC(O)c1ccc(-c2ccc(Br)cc2)cc1)c1ccccc1 (stereo not given)	inactive	20.4 µM (active)
Nc1ccc(Br)cc1	inactive	–
CCCCOC(C)=O	inactive	–
CCN(N=O)C(N)=O	inactive	–
N#CS	inactive	–
CC(C)[N+](=O)[O-]	inactive	–
CC(C)(C#N)N=NC(C)(C)C#N	inactive	–
CC(C)C(C)(N)C#N (stereo not given)	inactive	–
Cc1cccc(C)c1NC(=O)CN1CCCC1=O	inactive	–
Cl[C@H]1OCCO[C@@H]1Cl	inactive	–
COc1ccc(N)cc1	inactive	–
O=C(Cl)OCCOCCOC(=O)Cl	inactive	–
O=[N+]([O-])c1ccc(Cl)c([N+](=O)[O-])c1	inactive	22.7 µM (active)

Reference: PubChem BioAssay (EPA / NIEHS)
